Laboratory results taken from PubChem BioAssay (EPA / NIEHS).
Active and inactive are the calls of the source. The calls were made as follows: active = hit-call score of the fitted dose curve at least 0.9, where 1 is the maximum; inactive = score below 0.9.

Experiment: CCTE_Simmons_MITO_basal_resp_rate: CCTE's HepG2 Seahorse XF Respirometric Screening Assay at Basal Respiratory State, Simmons Lab (AID 2284001)
Conditions: actives raise or lower the signal
Method: CCTE_Simmons_MITO is cell-based, respirometric assay using HepG2 cells and a Seahorse XF Analyzer to measure oxygen consumption rates over four temporal phases spanning a total of 72 minutes: pre-injection (pre-treatment), basal (following test compound injection), maximal (following FCCP uncoupler injection), and inhibited (following rotenone/antimycin A injection)CCTE_Simmons_MITO_basal_resp_rate is one of 4 assay components calculated from the CCTE_Simmons_MITO assay. It is designed to make measurements of basal respiration using a form of respirometric reporter, as detected with […] signals by Seahorse XF96 technology. Data from the assay component CCTE_Simmons_MITO_basal_resp_rate was analyzed at the endpoint, CCTE_Simmons_MITO_basal_resp_rate_OCR, with bidirectional fitting relative to DMSO as the negative control and baseline of activity. Using a type of respirometric reporter, measures of basal respiration for gain or loss-of-signal activity can be used to understand cellular oxygen consumption as it relates to cellular respiration. To generalize the intended target to other relatable targets, this assay endpoint is annotated to the mitochondria intended target family, where the subfamily is respiration.
Test chemicals were administered as a titrated series of 7 concentrations from 125 nM up to 100 uM [final] prior to kinetic endpoint detection at 6 minute intervals [3 min mix followed by 3 minutes measure] for 72 minutes. Three biological replicates of technical singles were run for every chemical concentration tested. Dimethylsulfoxide [DMSO] was used as the vehicle control. The electron transport chain inhibitor fenpyroximate was used as the positive control for decreased basal respiration and was administered as a titrated series of 6 concentrations from 250 nM up to 2.75 uM [final] with technical triplicates for the top concentration only. The uncoupler 2,4-dintirophenol was used as the positive control for increased basal respiration and was administered as a titrated series of 6 concentrations from 938 nM up to 40 uM [final] with technical triplicates for the top concentration only. A Seahorse XF Analzyer is required to measure the response.

| Compound | AC50 | outcome |
| --- | --- | --- |
| FC(F)C(F)(F)OCC(Cn1cncn1)c1ccc(Cl)cc1Cl (configuration not stated) | 12.8 µM (active) | – |
| CC(C)=CC1C(C(=O)OCN2C(=O)C3=C(CCCC3)C2=O)C1(C)C (configuration not stated) | 42.5 µM (active) | – |
| CON=C(C(=O)OC)c1ccccc1CON=C(C)c1cccc(C(F)(F)F)c1 | 8.73 µM (active) | – |
| CC[C@H](C)[C@H]1O[C@]2(C=C[C@@H]1C)C[C@@H]1C[C@@H](C/C=C(\C)[C@@H](O[C@H]3C[C@H](OC)[C@@H](O[C@H]4C[C@H](OC)[C@@H](NC)[C@H](C)O4)[C@H](C)O3)[C@@H](C)/C=C/C=C3\CO[C@@H]4[C@H](O)C(C)=C[C@@H](C(=O)O1)[C@]34O)O2 | 25.7 µM (active) | – |
| C=C(C)[C@H]1Cc2c(ccc3c2O[C@@H]2COc4cc(OC)c(OC)cc4[C@@H]2C3=O)O1 | 0.108 µM (active) | – |
| CC(C1CC1)C(O)(Cn1cncn1)c1ccc(Cl)cc1 (configuration not stated) | 35.3 µM (active) | – |
| CCC(=O)Nc1ccc(Cl)c(Cl)c1 | 41.1 µM (active) | – |
| CCCCOC(=O)[C@@H](C)Oc1ccc(Oc2ccc(C#N)cc2F)cc1 | – | inactive |
| O=[N+]([O-])c1cc(C(F)(F)F)c(Cl)c([N+](=O)[O-])c1Nc1ncc(C(F)(F)F)cc1Cl | 14.2 µM (active) | – |
| CCOP(=S)(OCC)SCCSCC | – | inactive |
| CN(C)[C@@H]1C(=O)C(C(N)=O)=C(O)[C@@]2(O)C(=O)C3=C(O)c4c(O)cccc4[C@@](C)(O)[C@H]3[C@H](O)[C@@H]12 | – | inactive |
| C#CCC1=C(C)C(OC(=O)C2C(C=C(C)C)C2(C)C)CC1=O (configuration not stated) | 34.9 µM (active) | – |
| N#CSCSC#N | 32.6 µM (active) | – |
| CCc1cccc(CC)c1N(COC)C(=O)CCl | 36.6 µM (active) | – |
| CCCOCC(=Nc1ccc(Cl)cc1C(F)(F)F)n1ccnc1 | – | inactive |
| COP(=O)(OC)OC(Br)C(Cl)(Cl)Br (configuration not stated) | – | inactive |
| CSC1=N[C@@](C)(c2ccccc2)C(=O)N1Nc1ccccc1 | 50 µM (active) | – |
| CCc1cccc(C)c1N(C(=O)CCl)C(C)COC (configuration not stated) | 23.7 µM (active) | – |
| CC(C)N(C(=O)SCC(Cl)=C(Cl)Cl)C(C)C | – | inactive |
| CCCSP(=O)(OCC)Oc1ccc(Br)cc1Cl (configuration not stated) | – | inactive |
| CCC(CC)Nc1c([N+](=O)[O-])cc(C)c(C)c1[N+](=O)[O-] | 24.8 µM (active) | – |
| CCCSP(=O)(OCC)SCCC | 32.8 µM (active) | – |
| CCOP(=S)(Oc1cnc(C(C)(C)C)nc1)OC(C)C (configuration not stated) | 59.3 µM (active) | – |
| CC(COc1ccc(Oc2ccccc2)cc1)Oc1ccccn1 (configuration not stated) | – | inactive |
| C[Si](Cn1cncn1)(c1ccc(F)cc1)c1ccc(F)cc1 | 13.9 µM (active) | – |
| CC1(C(=O)Nc2ccc(O)c(Cl)c2Cl)CCCCC1 | 29.8 µM (active) | – |
| CCOP(=O)(NC(C)C)Oc1ccc(SC)c(C)c1 (configuration not stated) | – | inactive |
